Assay outcomes deposited in PubChem BioAssay by National Center for Advancing Translational Sciences (NCATS).
HEK293 cAMP ctrl: qHTS Assay for Agonists of the Thyroid Stimulating Hormone Receptor: Activators of Intracellular cAMP Concentrations in Parental HEK 293; parental HEK293 CNG cAMP sensor, membrane potential fluorescence; Potency, µM (doses to about 57.1 µM), for the others: top-dose activation, hits mostly activators; 73,000 compounds, 2.5% hits; also: potency is read from the fitted curve at half-maximal effect; % of control where 0% means no effect; nearly all actives have a fitted effect of over 55% in size
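Counterscreen for endogenous-receptor signalling: CNG-channel HEK 293 cells report cAMP rise by membrane depolarization. After 60 min dye equilibration with 100 uM RO 20-1724, compounds incubated 30 min before bottom-read fluorescence at 590 nm.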
BRCT inh red: qHTS Assay for Inhibitors of BRCT-Phosphoprotein Interaction (Red Fluorophore). Potency, µM (top dose mostly 76.9 µM), for inactives: at the highest dose activity change, negative = inhibition, hits mostly inhibitors. Breast cancer type 1 susceptibility protein (Homo sapiens), P38398. BRCT-phosphopeptide binding, red fluorescence polarization. 75,000 compounds, 0.03% hits. AID 892, 2007; also: % is scaled to controls: 0 for no effect and ±100 for the full control effect
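Rhodamine-labelled pBACH1 10-mer (100 nM) bound to BRCT domain (100 nM) at pH 7.3; compounds incubated 12 min room temperature, polarization read. Free peptide defines full inhibition; unlabelled decapeptide titrated as control.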
BRCT PPI green: qHTS Assay for Inhibitors of BRCT-Phosphoprotein Interaction (Green Fluorophore); Breast cancer type 1 susceptibility protein (Homo sapiens), P38398; BRCA1 BRCT-phosphopeptide binding, green fluorescence polarization; Potency, µM (series often up to 76.9 µM), for the others: top-dose activity change, negative = inhibition, hits mostly inhibitors; 75,000 compounds, 0.05% hits;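 also: potency is read from the fitted curve at half-maximal effect; plate controls were peptide without protein for full effect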
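Compounds were incubated for 12 min at room temperature with a complex of 100 nM fluorescein-tagged pBACH1 decapeptide and 250 nM His-tagged BRCT protein. Buffer was phosphate pH 7.3 with EDTA, DTT and Tween 20. Disruption of binding lowers the polarization signal.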
DNA Pol III inh: qHTS Assay for Inhibitors of DNA Polymerase III Holoenzyme System; 71,000 compounds, 0.25% hits; reconstituted DNA polymerase III holoenzyme replication, biochemical; Potency, µM (top dose mostly 57.1 µM), inactives show top-dose activity change, negative = inhibition; AID 603, 2007; also: potency is read from the fitted curve at half-maximal effect; % is scaled to controls: 0 for no effect and ±100 for the full control effect
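Reconstituted *E. coli* holoenzyme (0.35 nM Pol III, 1 nM beta, 154 nM SSB, 2 nM primase) was preincubated with compound for 15 min at RT. Synthesis on 1.4 nM ssM13Gori ran 35 min, then was stopped with PicoGreen/EDTA and read as dsDNA fluorescence.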
TSHR agonist: qHTS Assay for Agonists of the Thyroid Stimulating Hormone Receptor | 73,000 compounds, 0.48% hits | AID 926, 2007 | Potency, µM (series often up to 57.1 µM), without a hit: top-dose activation, hits mostly activators | Thyrotropin receptor (Homo sapiens), P16473 | HEK293-CNG-TSHR cells (CNG channel as cAMP sensor), membrane potential dye, cAMP; active = well fitted activation curve with a large enough effect in the main read-out, with a control signal flat, not every such curve was filed as active; inconclusive = small, poorly fitted or top-dose-only effect, or a change in a side signal; inactive = no such curve, though single readings can be large or run the other way; % of control where 0% means no effect;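 also: the control signal comes from parental cells without the receptor; potency is read from the fitted curve at half-maximal effect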
Target sequence (P16473 whole entry, looked up): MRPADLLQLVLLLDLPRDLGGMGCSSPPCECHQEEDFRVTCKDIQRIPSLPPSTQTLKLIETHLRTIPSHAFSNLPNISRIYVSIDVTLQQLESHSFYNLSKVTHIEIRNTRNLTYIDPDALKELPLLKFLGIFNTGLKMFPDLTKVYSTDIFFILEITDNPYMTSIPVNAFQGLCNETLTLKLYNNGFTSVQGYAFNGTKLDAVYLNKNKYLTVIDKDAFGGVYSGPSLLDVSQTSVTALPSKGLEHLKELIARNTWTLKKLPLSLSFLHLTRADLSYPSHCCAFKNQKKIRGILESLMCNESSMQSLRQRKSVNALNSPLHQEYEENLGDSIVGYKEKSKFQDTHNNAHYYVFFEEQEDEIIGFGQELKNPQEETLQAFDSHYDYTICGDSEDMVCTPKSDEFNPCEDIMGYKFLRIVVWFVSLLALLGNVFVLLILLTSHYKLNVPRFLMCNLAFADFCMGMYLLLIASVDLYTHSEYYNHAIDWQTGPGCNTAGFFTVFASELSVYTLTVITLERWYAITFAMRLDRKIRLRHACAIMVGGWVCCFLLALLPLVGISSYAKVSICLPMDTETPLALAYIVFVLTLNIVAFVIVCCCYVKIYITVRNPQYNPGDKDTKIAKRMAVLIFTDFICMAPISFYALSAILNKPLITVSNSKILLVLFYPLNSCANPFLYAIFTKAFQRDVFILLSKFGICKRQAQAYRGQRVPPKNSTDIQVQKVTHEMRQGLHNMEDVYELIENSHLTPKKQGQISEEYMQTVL
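HEK 293 cells stably expressing TSHR and a modified CNG channel, with CNG-only parental cells as counterscreen, were preloaded 60 min at room temperature with membrane potential dye containing 100 uM RO 20-1724. Compound exposure was 30 min, and depolarization was read as fluorescence at 590 nm.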
YjeE inh: qHTS Assay for Inhibitors of YjeE | tRNA threonylcarbamoyladenosine biosynthesis protein TsaE (Escherichia coli (strain … | purified YjeE enzyme, qHTS inhibition assay | Potency, µM | 71,000 compounds, 0.05% hits | AID 605, 2007
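Fluorescence polarization of a BODIPY Texas Red–ADP probe (2 uM) bound to purified YjeE (10 uM) was read after 15 min room-temperature incubation with compounds. Loss of polarization marks inhibitors; ADP serves as titrated control.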
HEK293 cAMP cnt: Confirmation Concentration-Response Assay for Agonists of the Thyroid Stimulating Hormone Receptor: Activators of Intracellular cAMP Concentrations in Parental HEK 293; shares compounds with TSHR agonist; parental HEK293 CNG biosensor, cAMP membrane potential fluorescence; activity change, negative = inhibition, % at 32.9 µM; 150 tested, under 10 active; AID 953, 2007
The depositor's hits bear a star; i = inactive; ? = inconclusive; . = not tested or not shown; [ ] = remark or other dose. In the library only some 3.2% were active in any assay of this set; here they are far more common. Unless noted, calls follow the shape of the dose curve; as a rule, active = well fitted curve in the direction sought with a large enough effect; inconclusive = small, poorly fitted or top-dose-only effect, or another doubt; inactive = no such curve, though single readings can be large; an effect the other way counts as inactive or inconclusive.

SMILES | HEK293 cAMP ctrl | BRCT inh red | BRCT PPI green | DNA Pol III inh | TSHR agonist | YjeE inh | HEK293 cAMP cnt
COc1ccc(-c2ccc(-c3noc(C)n3)c(OC)n2)cc1 | 21% | -4% | -1% | 2% | 3.2µM* | i | 9
COc1ccc(-c2cc(C(=O)N3CCOCC3)c3cc(C)ccc3n2)cc1 | 4% | -1% | 0% | -5% | 0% | i | .
Cc1nn(-c2ccccc2)c(N2CCCC2)c1/C=N/n1cnc2scc(-c3ccccc3)c2c1=O | 25% | 1% | -3% | -7% | 3.2µM* | i | 17
C[C@H](O/N=C1/[C@H]2O[C@@H]2[C@@H](O)[C@H]2[C@H]1CCn1c(=O)n(-c3ccccc3)c(=O)n12)c1cn([C@H]2COC[C@H]2O)nn1 | 7%[11.4 µM] | 1%[15.4 µM] | 0%[15.4 µM] | . | 9%[11.4 µM] | . | .
CCCn1nnc(NC(=O)c2ccccc2Br)n1 | 0% | 0% | 0% | -4% | 1% | i | .
CCC1=C2CC[C@H]3C(=O)N(CC)C(=O)[C@H]3[C@H]2[C@@]2(C)C(=O)N(CC(=O)OC)C(=O)N2C1=O | . | 0% | -2% | . | . | . | .
COc1ccc(N(C)S(=O)(=O)c2cccc(C(=O)NC3=NCCS3)c2)cc1 | 14% | -5% | -1% | -6% | 25µM* | i | 6
CC(C)[C@@H](CC(=O)N[C@@H]1CCNC[C@H]1C(=O)N[C@H](CC(=O)N[C@@H](CCC(=O)O)CC(=O)O)Cc1c[nH]c2ccccc12)NC(=O)C[C@H](CO)NC(=O)[C@@H]1CNCC[C@H]1N | 13% | . | . | 0% | 9% | i | .
O=C(Nc1ccc(N2CCOCC2)cc1)C1CC1 | 3% | -1% | -2% | -8% | -2% | i | 5[25.6 µM]
CCn1c(SCC(=O)N2CCc3ccccc3C2)nc2c1c(=O)n(C)c(=O)n2C | 8% | -2% | 0% | 4% | 0% | i | .
Cc1c(C(=O)OCCN2CCCCC2)oc2ccccc12 | 27% | 0% | -2% | -8% | . | i | .
Cc1ccccc1NC(=O)N1C2CCCC1CC(NC(=O)C1CC1)C2 (configuration not stated) | 1% | 1% | 1% | -2% | 6% | i | 20[25.6 µM]
c1coc(Cn2c(-c3ccco3)nc3ccccc32)c1 | ? | -1% | 2% | -2% | ? | i | .
c1cncc(-c2nc3c4ccccc4nc(N4CCC(N5CCCCC5)CC4)n3n2)c1 | 7% | -2% | -1% | -16% | 8%[11.4 µM] | i | .
Fc1ccc(-c2nnc(-c3ccc(Cl)cc3Cl)o2)cc1 | 14% | 0% | -2% | -2% | 14% | i | .
CCCCCCCC/C=C\CCCCCCCC(N)=O | -1% | 0% | -3% | -6% | -1% | i | .
CC(C)C[C@@H](CC(=O)N[C@@H](CCCN)CC(=O)N[C@@H]1CCCC[C@H]1C(=O)N[C@H](CC(=O)N[C@@H](CCC(=O)O)CC(=O)O)Cc1c[nH]c2ccccc12)NC(=O)[C@@H]1CCCC[C@H]1N | 5% | . | . | 0% | 6% | i | .
O=C(CSc1nnc(-c2ccccc2)n1Cc1ccco1)Nc1ccc2c(c1)OCCO2 | 28% | 1% | 1% | 2% | 20µM* | i | -7
CCC(=O)O[C@@]1(C(=O)CCl)C(C)CC2C3CCC4=CC(=O)C=C[C@@]4(C)[C@]3(F)C(O)C[C@]21C (some centres not stated) | . | -2% | -1%[3.08 µM] | . | . | . | .
Nc1ccc2c(c1)COc1ccccc1O2 | -9% | 2% | 1% | -2% | -24% | i | -6[25.6 µM]
CCOc1ccc(N(CC(=O)NCc2cccs2)S(=O)(=O)c2c(C)noc2C)cc1 | 6% | -1% | 0% | -3% | 32µM* | i | 10
NCC[C@H]1CCC[C@H](CCN)N1 | 15% | -1% | -2% | 1% | 2% | i | .
CCN(CC)Cc1ccc(Nc2ccnc3cc(Cl)ccc23)cc1O | . | 1% | -2%[3.08 µM] | . | . | . | .
COC(=O)c1cc(NC(=O)C2COc3ccccc3O2)cc(C(=O)OC)c1 (configuration not stated) | ? | -5% | 0% | -2% | ? | i | .
Cc1ccccc1N1CCN(c2ncnc3c2cnn3Cc2ccc(Cl)cc2)CC1 | 18% | -1% | -4% | 3% | . | i | ?
SMILES | HEK293 cAMP ctrl | BRCT inh red | BRCT PPI green | DNA Pol III inh | TSHR agonist | YjeE inh | HEK293 cAMP cnt
CC(C)C[C@@H](CC(=O)N[C@@H](CCCN)CC(=O)N[C@@H]1CCCC[C@H]1C(=O)N[C@H](CC(=O)N[C@@H](CCC(=O)O)CC(=O)O)Cc1ccccc1)NC(=O)[C@@H]1CCCC[C@H]1N | ? | . | . | -3% | ? | ? | .
Cc1nc2ccc(NC(=O)c3ccc(S(=O)(=O)N4CCOCC4)cc3)cc2s1 | 31% | 1% | -1% | 0% | 26% | i | ?
Cc1occc1-c1nnc(SCC(=O)Nc2ccccc2-c2ccccc2)n1C | 17% | -1% | -1% | 3% | 7% | i | .
NC(=O)c1nsc(C(=O)N(CC(=O)NCc2ccc3c(c2)OCO3)C2CCCC2)c1N | 13% | 0% | -2% | -2% | 13µM* | i | 7
CN(C)C(=O)[C@]1(C)C[C@H]1[C@H](NC(=O)CNC(=O)[C@@H]1CCCN1C(=O)[C@]1(C)C[C@H]1[C@H](NC(=O)OCc1ccccc1)c1ccccc1)c1ccccc1 | 22% | 1% | -1% | 6% | 17% | i | .
Cc1ccccc1NC(=O)CSc1nnc(-c2ccoc2C)n1CCc1ccccc1 | 25% | -2% | 4% | -1% | 10µM* | i | 20
Cc1ccc(Cl)cc1NC(=O)Cn1cccc1 | 22% | -1% | 0% | -3% | 4%[11.4 µM] | i | .
Cc1cc(C)n(S(=O)(=O)c2cc(C(=O)O)c(Cl)cc2Cl)n1 | 15% | 1% | 0% | -5% | 16µM* | i | 5
COc1ccc2c(C)cc(=O)oc2c1C | 7% | -4% | 0% | 0% | 11% | i | -52[25.6 µM]
O=S(=O)(c1ccccc1)N1CCN(C2CCN(Cc3ccccc3)CC2)CC1 | 23% | -1% | -1% | -2% | 8% | i | 1[25.6 µM]
CC(C)=CCC/C(C)=C/C=C/C1=CC2(C)CC1(C)C(/C=C(\C)CCC=C(C)C)CC2=O (configuration not stated) | 3%[11.4 µM] | 2%[15.4 µM] | -2%[15.4 µM] | . | 4%[11.4 µM] | . | .
COc1ccc(Br)cc1CNC(=O)C1CCN(S(=O)(=O)N2CCCCC2)CC1 | -1% | 0% | 1% | 0% | 0% | i | -84[25.6 µM]
CC(C(=O)Nc1ccccc1-c1ccccc1)N1CCN(C(=O)c2ccco2)CC1 (configuration not stated) | 27% | -4% | 2% | 4% | . | i | .
